From PubChem BioAssay (NCATS)
Inconclusive results are not listed. Active and inactive are the calls of the source. The call rests on the fitted dose curve; in most records, active means well fitted cell-killing curve with a large enough effect; inconclusive means small, poorly fitted or top-dose-only effect, or effect the other way; inactive means no such curve, though single readings can be large or run the other way.

Columns and labels:
[1] = Quantitative High-Throughput drug screen in 47 multiple myeloma cell lines against the NCATS MIPE library collection: Delta47_JCRB cell viability assay (AID 1918925; further: nearly all actives have a fitted effect of over 45% in size)
Summary of the method: (§1)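 Luminescent ATP measurement with CellTiter-Glo gives viability, scaled between DMSO-only wells (100%) and media-only wells (0%). Cells, 500 per well, faced library compounds for 48 hours at 37C.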

[2] = Quantitative High-Throughput drug screen in 47 multiple myeloma cell lines against the NCATS MIPE library collection: AMO1_DSMZ cell viability assay (AID 1918927; further: nearly all actives have a fitted effect of over 30% in size)
Summary of the method: as §1

[3] = Quantitative High-Throughput drug screen in 47 multiple myeloma cell lines against the NCATS MIPE library collection: ARP1_JJKsccF8 cell viability assay (AID 1918928; further: nearly all actives have a fitted effect of over 40% in size)
Summary of the method: (§2)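 Each line was plated at 500 cells/well and treated 48 h with library drugs. Viability came from CellTiter-Glo luminescence relative to DMSO and cell-free medium controls.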

[4] = Quantitative High-Throughput drug screen in 47 multiple myeloma cell lines against the NCATS MIPE library collection: Karpas620_DSMZ cell viability assay (AID 1918959); further: nearly all actives have a fitted effect of over 30% in size
Summary of the method: (§3)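 qHTS of the MIPE 4.0 collection: 500 myeloma cells/well, 48 h drug exposure at 37C in 5% CO2, then CellTiter-Glo for 5 min at room temperature before luminescence reading.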

[5] = Quantitative High-Throughput drug screen in 47 multiple myeloma cell lines against the NCATS MIPE library collection: KMM1_JCRB cell viability assay (AID 1918960); further: nearly all actives have a fitted effect of over 30% in size;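 on viability (% of DMSO): 100% = DMSO-treated cells and 0% = medium-only wells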
Summary of the method: as §2

[6] = Quantitative High-Throughput drug screen in 47 multiple myeloma cell lines against the NCATS MIPE library collection: EJM_DSMZ cell viability assay (AID 1918926; further: nearly all actives have a fitted effect of over 30% in size)
Summary of the method: as §1

[7] = Quantitative High-Throughput drug screen in 47 multiple myeloma cell lines against the NCATS MIPE library collection: ARD_JJKsccE7 cell viability assay (AID 1918929)
Summary of the method: as §1

[8] = Quantitative High-Throughput drug screen in 47 multiple myeloma cell lines against the NCATS MIPE library collection: FR4_PLB cell viability assay (AID 1918924; further: nearly all actives have a fitted effect of over 35% in size)
Summary of the method: as §3

[9] = Quantitative High-Throughput drug screen in 47 multiple myeloma cell lines against the NCATS MIPE library collection: Karpas417_ECACC cell viability assay (AID 1918961); conditions: Karpas417 myeloma viability, CellTiter-Glo ATP luminescence, 48 h; viability (% of DMSO): at 45.8 µM (top of the series)
Summary of the method: as §1
Potency means the concentration at half of the fitted maximal effect.

O=C1NC(=O)C(=Cc2ccc3nccnc3c2)S1
active: Potency [1] 6.45 µM | Potency [3] 10.2 µM | Potency [4] 3.63 µM | Potency [5] 2.04 µM
inactive: Potency [2]

C[C@H](NC(=O)C(=O)Nc1ccccc1C(C)(C)C)C(=O)N[C@@H](CC(=O)O)C(=O)COc1c(F)c(F)cc(F)c1F
active: Potency [2] 4.69 µM | Potency [3] 14.8 µM | Potency [7] 1.18 µM | Potency [4] 2.64 µM | Potency [5] 1.66 µM
inactive: Potency [1] | Potency [6]

CC1(C)Cc2c(sc(NC(=S)NC(=O)c3ccccc3)c2C(=O)O)CO1
inactive: Potency [8] | Potency [2]
active: Potency [4] 5.9 µM

Nc1ncnc2c1nc(Cl)n2[C@@H]1O[C@H](CO)[C@@H](O)[C@@H]1O
active: Potency [1] 23.5 µM | Potency [6] 18.7 µM | Potency [2] 2.35 µM | Potency [3] 13.2 µM | Potency [7] 14.8 µM | Potency [4] 14.8 µM

O=C1NC(=O)C(=Cc2cccc(C(F)(F)F)c2)S1
active: Potency [6] 20.9 µM | Potency [9] 26.4 µM
inactive: Potency [8]

CC(C)(C)C(=O)Oc1ccc2c(c1)nc(NC(=O)c1cccc([N+](=O)[O-])c1)n2CCCO
active: Potency [6] 13.2 µM
inactive: Potency [1] | Potency [2] | Potency [7] | Potency [4] | Potency [5] | Potency [9]

CCCCCNC(=O)N1CCC(CN(Cc2ccc(Cl)cc2)Cc2ccc([N+](=O)[O-])s2)C1 (configuration not stated)
active: Potency [8] 23.5 µM | Potency [2] 18.7 µM | Potency [7] 20.9 µM | Potency [4] 18.7 µM

COc1ccc(-c2cc(=O)c3c(O)cc(O)cc3o2)cc1O
active: Potency [1] 4.69 µM | Potency [6] 4.69 µM | Potency [2] 5.26 µM | Potency [7] 6.62 µM | Potency [5] 7.43 µM

O=C1NC(=O)C(=Cc2ccc(-c3ccc(F)cc3)o2)S1
inactive: Potency [8] | Potency [4]
active: Potency [5] 5.9 µM | Potency [9] 1.66 µM

C=C1C(=O)OC2C=C(C)CCC=C(C)CCC12 (configuration not stated)
active: Potency [1] 18.7 µM | Potency [2] 18.7 µM | Potency [3] 20.9 µM | Potency [7] 23.5 µM | Potency [4] 14.8 µM | Potency [5] 16.6 µM

CC[C@]1(O)C[C@@H]2CN(CCc3c([nH]c4ccccc34)[C@@](C(=O)OC)(c3cc4c(cc3OC)N(C=O)[C@@H]3C45CCN4CC=C[C@](CC)([C@H]45)[C@@H](OC(C)=O)[C@]3(O)C(=O)OC)C2)C1 (some centres not stated)
active: Potency [8] 20.9 µM
inactive: Potency [7] | Potency [4] | Potency [5] | Potency [9]

COc1cccc(-c2cc(=O)c3ccccc3o2)c1N
active: Potency [1] 2.64 µM | Potency [2] 16.6 µM
inactive: Potency [6] | Potency [7] | Potency [4] | Potency [5]

Cc1ccc(C(C)(O)c2nc3ccccc3s2)c(C)c1 (configuration not stated)
active: Potency [2] 20.9 µM
inactive: Potency [1] | Potency [3] | Potency [7] | Potency [4] | Potency [5] | Potency [9]

Nc1ncnc2ccccc12
inactive: Potency [8] | Potency [3] | Potency [7] | Potency [4] | Potency [5]

COc1ccc2c3c1OC1C[C@@H](O)C=C[C@@]31CCN(C)C2 (some centres not stated)
inactive: Potency [8] | Potency [2] | Potency [4] | Potency [5]

COc1ccc(-c2oc3c(CC=C(C)C)c(OC4O[C@H](CO)[C@@H](O)[C@H](O)[C@@H]4O)cc(O)c3c(=O)c2OC2O[C@@H](C)[C@H](O)[C@@H](O)[C@@H]2O)cc1 (some centres not stated)
active: Potency [1] 18.7 µM | Potency [2] 8.33 µM | Potency [3] 16.6 µM | Potency [7] 9.35 µM | Potency [4] 11.8 µM | Potency [9] 10.5 µM

COc1ccc2c(Oc3ccc(NC(=O)c4c(C)n(CC(C)(C)O)n(-c5ccccc5)c4=O)nc3)ccnc2c1
inactive: Potency [4]
active: Potency [8] 20.9 µM

COc1cc(O)c2c(c1)C(=O)c1cc(C)cc(O)c1C2=O
inactive: Potency [1] | Potency [6] | Potency [7] | Potency [4] | Potency [5] | Potency [9]

CCC(=O)NC[C@H](Cc1ccc(OCCc2nc(-c3ccccc3)oc2C)cc1)NC(C)=CC(=O)c1ccc(C(F)(F)F)cc1
active: Potency [6] 26.4 µM | Potency [3] 23.5 µM | Potency [7] 1.48 µM
inactive: Potency [1] | Potency [4]

Clc1ccc(-c2nc3sccn3c2C=NOCc2ccc(Cl)c(Cl)c2)cc1
inactive: Potency [8] | Potency [2] | Potency [4] | Potency [5] | Potency [9]

NC(CO)(CO)CCc1ccc(Sc2cccc(OCc3ccccc3)c2)cc1Cl
active: Potency [1] 9.35 µM | Potency [2] 20.9 µM | Potency [3] 23.5 µM | Potency [4] 16.6 µM | Potency [5] 18.7 µM

C=C1C(=O)OC(CCCCCCCC)C1C(=O)O (configuration not stated)
inactive: Potency [2] | Potency [3] | Potency [7]
active: Potency [1] 14.8 µM | viability (% of DMSO) [9] 74%

O=C1NC(=O)C(=Cc2ccc3c(c2)OC(F)(F)O3)S1
inactive: Potency [8]
active: Potency [7] 16.6 µM

C=CCc1ccc(O)c(-c2ccc(O)c(CC=C)c2)c1
active: Potency [1] 18.7 µM | Potency [6] 23.5 µM | Potency [2] 23.5 µM | Potency [4] 26.4 µM
